Sampled rows, rich in hits. Any-hit rate of the full collection: about 19%.
TDP1 cell noCPT – qHTS for Inhibitors of human tyrosyl-DNA phosphodiesterase 1 (TDP1): qHTS in cells in absence of CPT | DT40 Tdp1-/- hTDP1 cells, no CPT, ATP luminescence, 48 h | Potency, µM (series often up to 46.2 µM), for inactives: top-dose activity change, negative = growth inhibition, usual class: inhibitors | actives 15% (n = 420,000) | AID 686978, 2013; note: nearly all actives have a fitted effect of over 55% in size
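Seeded 400 DT40-hTDP1 cells/well (vehicle DMSO, no 20 nM CPT); pinned compounds; ≥48 hr at 37 °C; CellTiter-Glo luminescence as viability measure.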
KB-3-1 tox – KB-3-1 parental cell cytotoxicity | KB-3-1 viability, CellTiter-Glo ATP luminescence, 72 h | Potency, µM (titrated, usually from 46.1 µM), most hits filed as cytotoxic | actives 1.4% (n = 400,000); note: nearly all actives have a fitted effect of over 60% in size
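Luminescent ATP read-out (CellTiter-Glo) measures survival of drug-naive KB-3-1 cells after 72 h compound exposure at 37 °C. Titration series was screened from lowest to highest concentration, with DMSO vehicle plates as background controls.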
KB-V1 MDR tox – KB-V1 MDR subline cytotoxicity; KB-V1 MDR cells viability, CellTiter-Glo, 72 h; actives 3.4% (n = 400,000); Potency, µM (top dose mostly 46.1 µM), usual class: cytotoxic; note: nearly all actives have a fitted effect of over 60% in size
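Compound-treated KB-V1 multidrug-resistant cells, 72 h, 37 degrees C; viability by CellTiter-Glo. Fitted qHTS curves give the values.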
TDP1 cell CPT – growth inhibition of DT40 Tdp1-/-;hTDP1 cells with camptothecin (screen for TDP1 inhibitors); chicken DT40 Tdp1-/-;hTDP1 cells + 20 nM CPT, ATP luminescence, 48 h; Potency, µM (top dose mostly 46.2 µM), for the others: top-dose activity change, negative = growth inhibition, actives largely listed as inhibitors; actives 12% (n = 420,000); note: nearly all actives have a fitted effect of over 55% in size
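Chicken DT40 Tdp1-/- cells stably complemented with human TDP1 were seeded at 400 cells/well in medium containing 20 nM camptothecin, exposed to pin-transferred compounds, and grown at 37 °C for at least 48 hr. Viability was read as ATP luminescence.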
HT1080 IDH1KD tx – kills HT-1080 cells with IDH1 knockdown | actives 2% (n = 360,000) | Potency, µM (doses to about 46.1 µM), without a hit: at the highest dose activity, negative = toxicity, usual class: cytotoxic | HT-1080 IDH1 knockdown viability, ATP luminescence, 48 h | AID 686971;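 note: 0% = DMSO wells and -100% = cell-free medium wells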
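Luminescent ATP read-out (CellTiter-Glo, 10 min at room temperature) after 48 h compound exposure at 37 °C gave viability of IDH1-knockdown HT-1080 cells. Activity was normalised to DMSO and cell-free wells, then fitted as concentration-response curves.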
HT1080-NT tox – kills 2HG-producing HT-1080-NT fibrosarcoma cells. HT-1080-NT fibrosarcoma viability, CellTiter-Glo ATP luminescence, 48 h. Potency, µM (series often up to 46.1 µM), without a hit: top-dose activity, negative = less viability, usual class: cytotoxic. actives 1.6% (n = 360,000). AID 686970;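 note: NT is the 2HG producing partner of a matched IDH1 knockdown line; 0% = DMSO-treated cells and -100% = media-only wells without cells; nearly all actives have a fitted effect of over 55% in size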
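Toxicity toward the 2HG-producing NT line was scored as %Activity, normalised to DMSO and no-cell wells, from CellTiter-Glo luminescence after 48 hours' treatment.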
Numbers without * were called inactive; i = inactive; ? = inconclusive; . = no result given; [ ] = dose if it differs, or a comment. Calls come from the whole dose curve; as a rule, active = well fitted curve in the direction sought with a large enough effect; inconclusive = small, poorly fitted or top-dose-only effect, or another doubt; inactive = no such curve, though single readings can be large; an effect the other way counts as inactive or inconclusive. Unless noted, % is set by controls: 0 for no effect and ±100 for the full control effect; potency is the fitted concentration of half-maximal effect.

SMILES	TDP1 cell noCPT	KB-3-1 tox	KB-V1 MDR tox	TDP1 cell CPT	HT1080 IDH1KD tx	HT1080-NT tox
COc1ccc(-c2nnc(SCC(=O)N3CCC(Cc4ccccc4)CC3)o2)cc1OC	?	i	5.2µM*	-20%	13%	5%
CCN(CC)c1c2c(c(C#N)c3nc4ccccc4n13)CCC2	?	i	3.7µM*	-18%	6%	2%
CCC(=O)NCCNc1nc2cc(C)cc(C)c2cc1C#N	-1%	i	i	1%	8%	25%
Cc1nc(-c2cccc(NC(=O)C3CCCCC3)c2)cs1	-24%	i	i	?	-6%	-1%
CCNc1nc(NCC)nc(Oc2ccc(C(=O)OC)cc2)n1	-28%	i	i	-16%	-1%	0%
C/C(=C\C(=S)Nc1ccccc1)Nc1cccc2ccccc12	23µM*	i	i	?	1%	2%
CCN(CC)C(=O)C(=O)c1cn(CCOc2ccccc2)c2ccccc12	-1%	i	i	?	-2%	0%
Cc1c(CC(=O)NCCc2ccccc2F)c(=O)oc2c(C)c3occ(C(C)(C)C)c3cc12	16µM*	.	.	13µM*	.	.
CCOc1ccc(C(C#N)N2CCOCC2)cc1OC (configuration not stated)	-3%	i	i	6%	3%	4%
CC1=C(C(=O)OCCNC(=O)c2ccccc2O)C(c2ccccc2[N+](=O)[O-])C(C(=O)OCC2CCCO2)=C(C)N1 (configuration not stated)	18µM*	?	i	18µM*	?	-26%
O=C(c1csnn1)N1CCC2(CCCN(Cc3ccccc3)C2)CC1	3%	.	.	-12%	.	.
Cc1cc(C)c(NC(=O)CSc2ccc(-c3cccnc3)nn2)c(C)c1	-27%	i	i	-15%	-1%	0%
COC(=O)c1cnn(-c2nc(OC)cc(OC)n2)c1C	?	i	16µM*	-13%	2%	-3%
Cc1ccc2[nH]c3c(=O)n(CC(=O)N4CCCC(C)C4)ncc3c2c1 (configuration not stated)	18µM*	i	i	?	.	.
CN1CCN(CCOC2Cc3ccccc3Sc3ccc(Cl)cc32)CC1 (configuration not stated)	21µM*	?	23µM*	?	-4%	-6%
O=c1cc(O)nc(SCc2ccccc2)n1-c1ccc(F)cc1	-2%	i	i	0%	9%	7%
COc1ccc(C[C@@H]2CN3C(=NC[C@@H]3C)N2CCNC(=O)c2ccc(C)c(Br)c2)cc1	13µM*	?	i	23µM*	-11%	-29%
O=C(Nc1ccc(Cl)c(Cl)c1)Nc1ccccn1	-13%	i	i	-25%	5%	15%
CCN1C(=O)c2ccccc2S(=O)c2ccc(C(=O)NCCCN3CCCC3=O)cc21 (configuration not stated)	-15%	i	i	-29%	-9%	-10%
COc1ccc(-c2nn(Cc3ccccc3)cc2C(=O)N2CCN(c3ncccn3)CC2)cc1OC	-4%	i	?	-4%	2%	-4%[9.24 µM]
Cc1cc(C)c(S(=O)(=O)Nc2ccc[nH]c2=O)c(C)c1	-19%	i	i	?	-1%	-7%
Cc1ccc(S(=O)(=O)N2CCOCC2)cc1NC(=O)c1cc2c(s1)CCC2	16µM*	i	i	?	2%	0%
COc1ccc(C(=O)N/N=C(\C)c2ccc3c(c2)C2C=CCC2C(c2ccccc2)N3)cc1 (configuration not stated)	15µM*	i	i	?	-1%	-5%
CCCCNC(=O)Cn1c(SCc2cccc(F)c2)nc2ccncc21	?	i	i	?	.	.
COC(=O)c1cccc(NC(=O)NC(=O)c2ccccc2Cl)c1	-13%	i	i	-5%	-19%	?
SMILES	TDP1 cell noCPT	KB-3-1 tox	KB-V1 MDR tox	TDP1 cell CPT	HT1080 IDH1KD tx	HT1080-NT tox
Cn1cccc1C(=O)NC(=O)COC(=O)CCNS(=O)(=O)c1ccc(Cl)cc1	10%	?	i	-17%	-2%	-2%
Cc1c(C2CCN(CCc3ccccc3)CC2)noc1-c1ccc(Cl)cc1	9.2µM*	.	.	12µM*	.	.
Cc1cc(Br)cn2c(Cc3ccccc3)c(-c3cccc(Cl)c3)nc12	23µM*	i	i	13µM*	-8%	2%
Cc1ccc(C2(c3noc(CN(C)Cc4cnn(C)c4)n3)CCCC2)cc1	?	i	?	21µM*	-7%	3%
Cc1nn2c(N)c(-c3ccccc3)cnc2c1-c1ccc(Cl)cc1	?	?	?	16µM*	?	?
COc1ccc(-n2nnc(-c3nc(-c4ccc5c(c4)OCO5)no3)c2C)cc1Cl	-3%	.	.	-3%	.	.
COc1cc(NC(=O)c2sc3nc(C)nc(N4CCOCC4)c3c2C)cc(OC)c1OC	12µM*	i	23µM*	21µM*	-24%	-12%
COc1ccc(-c2nc(SCC(=O)NCCCc3ccccc3)n[nH]2)cc1	21µM*	.	.	16µM*	.	.
